Compounds without any hit were thinned out: in the full panel of roughly 79,000, 15% have a hit. Calls of active or inactive are those of the source. No stated cut-off is given here; in the data, active means growth inhibition above about 70%; inactive means the rest.
Legend:
[1] = NCI Yeast Anticancer Drug Screen. Data for the rad52 strain (AID 147);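 further: 0% = growth of vehicle-treated control cultures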; settings: S. cerevisiae rad52 mutant growth inhibition, hits give high values
Procedure, shortened: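 Measured: yeast growth inhibition. System: strain with a defined DNA damage repair alteration. Reference: vehicle-treated control cultures.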

[2] = NCI Yeast Anticancer Drug Screen. Data for the wt1 strain (AID 149);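 further: 0% = growth of vehicle-treated wt1 cultures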; settings: S. cerevisiae wt1 strain (SPY 50644) growth inhibition, hits give high values
Procedure, shortened: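 The wt1 strain was treated with compounds, and growth was compared with vehicle-treated cultures to give inhibition.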

[3] = NCI Yeast Anticancer Drug Screen. Data for the rad50EPP+ strain (AID 151);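 further: 0% = growth of vehicle-treated control cultures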; settings: S. cerevisiae rad50 mutant strain, hits give high values
Procedure, shortened: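 One strain with a rad50 alteration (rad50EPP+) was compound-treated, its growth then compared to that of vehicle controls.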

[4] = NCI Yeast Anticancer Drug Screen. Data for the mgt1 strain (AID 153); settings: S. cerevisiae mgt1 mutant growth inhibition, hits give high values
Procedure, shortened: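 After exposure of the mgt1 yeast mutant to compound, growth was measured and reported as inhibition compared with vehicle controls.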

[5] = NCI Yeast Anticancer Drug Screen. Data for the rad50 strain (AID 155);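 further: 0% = growth of vehicle-only cultures of the same strain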; settings: S. cerevisiae rad50 strain growth inhibition, hits give high values
Procedure, shortened: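 Cells are treated with compound, grown, and their growth is then scored against vehicle-only cultures of the same repair-deficient yeast strain.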

[6] = NCI Yeast Anticancer Drug Screen. Data for the mec2-1 strain (AID 157); settings: S. cerevisiae mec2-1 strain, hits give high values
Procedure, shortened: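 Test agents were screened against the mec2-1 yeast strain, with defined DNA repair or cell cycle alteration. Growth was scored as inhibition against vehicle-only controls.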

[7] = NCI Yeast Anticancer Drug Screen. Data for the rad14 strain (AID 159);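 further: 0% = growth of vehicle-treated control cultures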; settings: S. cerevisiae rad14 strain growth inhibition, hits give high values
Procedure, shortened: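 Readout: yeast growth inhibition, referenced to vehicle-only cultures. Strain bears a defined alteration in DNA damage repair.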

[8] = NCI Yeast Anticancer Drug Screen. Data for the sgs1 mgt1 strain (AID 161);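 further: 0% = growth of cultures given vehicle only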; settings: S. cerevisiae sgs1 mgt1 strain, hits give high values
Procedure, shortened: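 Genetically altered yeast, compound exposure, growth inhibition relative to vehicle.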

[9] = NCI Yeast Anticancer Drug Screen. Data for the CLN2oe strain (AID 163);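 further: 0% = growth of vehicle-only control cultures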; settings: S. cerevisiae CLN2oe strain, hits give high values
Procedure, shortened: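 Here, growth inhibition in a cell-cycle-altered yeast strain after compound exposure was quantified against vehicle control growth.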

[10] = NCI Yeast Anticancer Drug Screen. Data for the cln2 rad14 strain (AID 165);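 further: 0% = growth equal to vehicle treated cultures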; settings: S. cerevisiae cln2 rad14 strain, hits give high values
Procedure, shortened: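 Growth of compound-exposed yeast (cln2 rad14 genotype) measured and expressed as inhibition relative to vehicle.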

[11] = NCI Yeast Anticancer Drug Screen. Data for the bub3 strain (AID 167); settings: S. cerevisiae bub3 mutant strain, hits give high values
Procedure, shortened: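 Part of a panel of yeast mutants defective in DNA damage repair or cell cycle regulation. Each strain is grown with compound, and inhibition is calculated relative to solvent-treated cultures.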

[12] = NCI Yeast Anticancer Drug Screen. Data for the wt2 strain (AID 169);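 further: 0% = growth of vehicle-treated yeast cultures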; settings: S. cerevisiae wt2 strain growth inhibition, hits give high values
Procedure, shortened: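 Genetically defined yeast strains from a DNA-repair/cell-cycle panel were used. Compound-exposed yeast growth was measured, and the inhibition was calculated relative to vehicle treatment.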

[13] = NCI Yeast Anticancer Drug Screen. Data for the mlh1 strain (AID 171);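 further: 0% = growth of vehicle-treated control cultures of the same strain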; settings: S. cerevisiae mlh1 strain growth inhibition, hits give high values
Procedure, shortened: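 Here the genetically defined yeast mutant is grown with each compound, and the extent to which its growth falls below that of vehicle-exposed cells is reported.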

[14] = NCI Yeast Anticancer Drug Screen. Data for the sgs1 strain (AID 173);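 further: 0% = growth of vehicle-only control cultures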; settings: S. cerevisiae sgs1 mutant, hits give high values
Procedure, shortened: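 Relative growth inhibition, referenced to vehicle, was determined in a yeast strain with a defined alteration affecting DNA damage repair or cell cycle control after compound exposure.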

[15] = NCI Yeast Anticancer Drug Screen. Data for the mlh1 rad18 strain (AID 175); settings: S. cerevisiae mlh1 rad18 strain growth inhibition, hits give high values
Procedure, shortened: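 In this whole-cell yeast screen, a strain with altered DNA damage repair is challenged with compound, and its growth is measured against matched vehicle-treated controls.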

[16] = NCI Yeast Anticancer Drug Screen. Data for the rad18 strain (AID 177); settings: S. cerevisiae rad18 mutant growth inhibition, hits give high values
Procedure, shortened: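 Screen uses a yeast strain with a defined lesion in DNA damage repair; compound effect is read as loss of growth compared to untreated vehicle cultures.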

[17] = at 5.0 µM (retest, dose inferred, filed as 0.5)
[18] = at 50.0 µM (retest, dose inferred, filed as 5.0)

Measured: growth inhibition

CN(C)CCNc1cccc2sc3ccc(O)cc3c(=O)c12
active: [5]; [18] 90% | [5]; at 50.0 µM 87.8%
inactive: [1]; at 1.2 µM 0% | [1]; at 3.7 µM 1% | [1]; at 11.0 µM 10% | [1]; at 33.0 µM 20% | [1]; at 100.0 µM 43% | [2]; at 1.2 µM 1% | [2]; at 3.7 µM 6% | [2]; at 11.0 µM 3% | [2]; at 33.0 µM 4% | [2]; at 100.0 µM 6% | [3]; at 1.2 µM 2% | [3]; at 3.7 µM 11% | [3]; at 11.0 µM 15% | [3]; at 33.0 µM 26% | [3]; at 100.0 µM 33% | [4]; at 1.2 µM -1% | [4]; at 3.7 µM -5% | [4]; at 11.0 µM -3% | [4]; at 33.0 µM 0% | [4]; at 100.0 µM 6% | [5]; at 1.2 µM 4% | [5]; at 3.7 µM 6% | [5]; [17] 14% | [5]; at 11.0 µM 11% | [5]; at 33.0 µM 31% | [5]; at 100.0 µM 47% | [6]; at 1.2 µM 4% | [6]; at 3.7 µM 5% | [6]; [17] -1% | [6]; at 11.0 µM 8% | [6]; at 33.0 µM 9% | [6]; [18] 17% | [6]; at 50.0 µM 18.5% | [6]; at 100.0 µM 7% | [7]; at 1.2 µM -1% | [7]; at 3.7 µM 1% | [7]; at 11.0 µM 5% | [7]; at 33.0 µM 12% | [7]; at 100.0 µM 19% | [8]; [17] 1% | [8]; [18] 7% | [8]; at 50.0 µM 48.1% | [9]; at 1.2 µM -6% | [9]; at 3.7 µM -11% | [9]; at 11.0 µM -8% | [9]; at 33.0 µM -5% | [9]; at 100.0 µM 4% | [10]; [17] 3% | [10]; [18] 26% | [10]; at 50.0 µM 45.5% | [11]; at 1.2 µM 2% | [11]; at 3.7 µM -4% | [11]; [17] 1% | [11]; at 11.0 µM -1% | [11]; at 33.0 µM -2% | [11]; [18] 8% | [11]; at 50.0 µM 36.2% | [11]; at 100.0 µM -4% | [12]; at 1.2 µM 1% | [12]; at 3.7 µM -2% | [12]; at 11.0 µM 0% | [12]; at 33.0 µM 1% | [12]; at 100.0 µM 4% | [13]; at 1.2 µM 1% | [13]; at 3.7 µM 3% | [13]; at 11.0 µM 4% | [13]; at 33.0 µM 4% | [13]; at 100.0 µM 8% | [14]; at 1.2 µM -1% | [14]; at 3.7 µM -1% | [14]; at 11.0 µM 2% | [14]; at 33.0 µM 3% | [14]; at 100.0 µM 3% | [15]; [17] -3% | [15]; [18] 44% | [15]; at 50.0 µM 66.5% | [16]; at 1.2 µM -2% | [16]; at 3.7 µM -2% | [16]; at 11.0 µM -1% | [16]; at 33.0 µM 1% | [16]; at 100.0 µM 5%

Reference: PubChem BioAssay (NCI)
